Sampled rows, rich in hits. Any-hit rate of the full collection: about 3.3%.
NPSR antag = qHTS Assay for Antagonists of the Neuropeptide S Receptor: cAMP Signal Transduction; actives 1% (n = 220,000); CHO-NPSR cells, cAMP TR-FRET, antagonist mode; Q6W5P4; Potency, µM (series often up to 38.3 µM), hits mostly inhibitors; also: nearly all actives have a fitted effect of over 50% in size
Target sequence (Q6W5P4 whole entry, looked up): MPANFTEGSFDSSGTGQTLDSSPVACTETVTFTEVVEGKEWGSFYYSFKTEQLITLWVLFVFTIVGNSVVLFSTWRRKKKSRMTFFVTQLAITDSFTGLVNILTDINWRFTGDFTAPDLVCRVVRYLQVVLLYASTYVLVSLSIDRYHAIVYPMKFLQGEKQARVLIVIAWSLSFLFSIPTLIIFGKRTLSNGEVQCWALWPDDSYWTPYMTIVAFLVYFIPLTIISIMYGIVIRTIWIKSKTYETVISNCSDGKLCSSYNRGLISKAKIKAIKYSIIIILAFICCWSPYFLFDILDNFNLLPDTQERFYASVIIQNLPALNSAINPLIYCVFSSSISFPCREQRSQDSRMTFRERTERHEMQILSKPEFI
Tau ThT inhib = qHTS for Inhibitors of Tau Fibril Formation, Thioflavin T Binding; Microtubule-associated protein tau (Homo sapiens), P10636; recombinant tau K18 P301L, heparin-induced fibrillization, ThT fluorescence; Potency, µM (top dose mostly 57.4 µM), most hits filed as inhibitors; actives 2.1% (n = 270,000); AID 1460, 2008; also: nearly all actives have a fitted effect of over 55% in size
Target sequence (P10636 561-689 P618L limits assumed): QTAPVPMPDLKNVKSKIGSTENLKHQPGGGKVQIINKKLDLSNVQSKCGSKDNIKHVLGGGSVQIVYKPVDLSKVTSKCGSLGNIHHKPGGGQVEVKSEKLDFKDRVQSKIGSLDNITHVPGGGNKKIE
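Heparin-induced fibrillization of the P301L-mutant K18 repeat-domain fragment of human tau was followed by ThT binding in quantitative high-throughput format.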
Tau fluor cs = Counterscreen qHTS for Inhibitors of Tau Fibril Formation, Fluorescence Polarization. AID 1463, 2008. tau K18 P301L (four-repeat tau fragment) Alexa594 fluorescence, heparin fibrillization. Potency, µM (top dose mostly 57.7 µM). actives 0.93% (n = 280,000); also: nearly all actives have a fitted effect of over 55% in size
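Human K18 P301L tau (15 uM unlabeled plus 0.24 uM Alexa 594-labeled, final) in 100 mM sodium acetate pH 7 was mixed with compound and 20 uM heparin and incubated 6 hr at 37 C.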
Tau FP inhib = qHTS for Inhibitors of Tau Fibril Formation, Fluorescence Polarization; Microtubule-associated protein tau (Homo sapiens), P10636; K18 P301L tau heparin fibrillization, Alexa594 FP, 6 h; Potency, µM (series often up to 57.7 µM), most hits filed as inhibitors; actives 0.39% (n = 280,000); also: nearly all actives have a fitted effect of over 55% in size
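Human K18 P301L fragment (15 uM unlabeled plus 0.24 uM Alexa 594-labeled) in 100 mM sodium acetate pH 7 with compound, aggregation induced by 20 uM heparin for 6 hr at 37 C. ThT (30 uM) added for 1 hr, then Alexa 594 FP read.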
Luc counter = Counterscreen for Luciferase (Kinase-Glo TM) Inhibition. Luciferin 4-monooxygenase (Photuris pensylvanica), Q27757. Kinase-Glo luciferase, ATP luminescence, 8 min. Potency, µM (top dose mostly 38.3 µM), usual class: inhibitors. actives 0.28% (n = 200,000); also: nearly all actives have a fitted effect of over 60% in size
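Light output from Kinase-Glo luciferase with luciferin and 10 uM ATP in 50 mM imidazole pH 7.2, KCl, MgCl2, Tween 20, BSA; compound pin-delivered, 8-min ambient incubation, then luminescence read.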
Numbers stand for hits; [ ] = dose if it differs, or a comment. Calls follow the shape of the dose curve; as a rule, active = well fitted curve in the direction sought with a large enough effect; inconclusive = small, poorly fitted or top-dose-only effect, or another doubt; inactive = no such curve, though single readings can be large; an effect the other way counts as inactive or inconclusive.

`CC(C)(C)NC(=O)C(c1cccnc1)N(C(=O)c1ccc(Cl)nc1)C1CCCC1` (stereo unspecified) gave NPSR antag inactive, Tau ThT inhib 13µM, Tau fluor cs inactive, Tau FP inhib inactive and Luc counter inactive.
`O=c1cc(/C=C/c2ccccc2)oc2ccccc12` gave NPSR antag 5µM, Tau ThT inhib inconclusive, Tau fluor cs inactive, Tau FP inhib inactive and Luc counter inactive.
Screening Cc1ccc(N2CSC3=C(C#N)C(c4cccs4)CC(=O)N3C2)cc1 (stereo unspecified) returned NPSR antag inactive, Tau ThT inhib inconclusive, Tau fluor cs inactive, Tau FP inhib inconclusive and Luc counter inactive.
Cc1cccc(N2C(=O)C(CC(=O)Nc3ccc(F)cc3)N(C3CCCC3)C2=O)c1 (stereo unspecified) was read as Tau ThT inhib inactive, Tau fluor cs inactive and Tau FP inhib inactive.
O=S(=O)(Nc1ccc(Br)cc1)c1ccc2nc(-c3ccccc3)[nH]c2c1 was read as Tau ThT inhib inactive, Tau fluor cs inconclusive and Tau FP inhib 15.8µM.
Screening O=c1c2sc3ccccc3c2n(Cc2ccc(F)cc2)c(=O)n1Cc1ccccc1 returned Tau ThT inhib inactive, Tau fluor cs inactive and Tau FP inhib inactive.
Screening C=CCSc1nc2ccccc2n1C(=O)/C=C/c1cc(OC)c(OC)c(OC)c1 returned NPSR antag 2.5µM, Tau ThT inhib 25µM, Tau fluor cs inactive, Tau FP inhib 22µM and Luc counter inactive.
For O=C(NNc1c2ccccc2nc2ccccc12)c1ccccc1O the results were NPSR antag inactive, Tau ThT inhib 2.2µM, Tau fluor cs 6.3µM[quencher], Tau FP inhib inactive and Luc counter inactive.
`CC1CCCCN1C(=O)Cn1cc(C=O)c2ccccc21` (stereo unspecified) gave NPSR antag inactive, Tau ThT inhib inactive, Tau fluor cs inactive, Tau FP inhib inactive and Luc counter inactive.
`Nc1nc(N)c2nc(-c3ccccc3)c(N)nc2n1` gave NPSR antag inactive, Tau ThT inhib inactive, Tau fluor cs inactive, Tau FP inhib inactive and Luc counter inactive.
`COc1ccc2c(c1)Cc1sc(NC(=O)c3cccnc3)nc1-2` gave NPSR antag inactive, Tau ThT inhib 7.9µM, Tau fluor cs inconclusive, Tau FP inhib inconclusive and Luc counter inactive.
`CCc1nnc(NC(=O)CSc2nc(-c3ccc(F)cc3)cc(-c3ccccc3)c2C#N)s1` gave NPSR antag 7.9µM, Tau ThT inhib inactive, Tau fluor cs inactive and Tau FP inhib inactive.
Screening Cc1cc(C)cc(NC(=O)CSc2nnc(-c3cc4occc4n3C)n2-c2ccccc2C)c1 returned Tau ThT inhib inactive, Tau fluor cs inactive and Tau FP inhib inactive.
Screening C[C@@]12CCC3c4ccc(OC5C=CC(c6ccccc6)OC5CO)cc4CCC3C1CCC2=O (stereo partly specified) returned Tau ThT inhib inconclusive, Tau fluor cs inactive[11.6 µM] and Tau FP inhib inactive[11.6 µM].
For CCOc1ccc(NS(=O)(=O)c2ccc3[nH]cc(C(=O)NCc4ccco4)c(=O)c3c2)cc1 the results were Tau ThT inhib inactive, Tau fluor cs inconclusive and Tau FP inhib 16µM.
Screening COc1ccc2c(c1)Cc1sc(NC(=O)c3ccco3)nc1-2 returned NPSR antag inactive, Tau ThT inhib inconclusive, Tau fluor cs inconclusive, Tau FP inhib inactive and Luc counter inactive.
For CCOC(=O)c1c(-c2ccccc2)csc1NC(=O)/C(C#N)=C/c1ccc(OC)c(OC)c1 the results were NPSR antag inactive, Tau ThT inhib inactive, Tau fluor cs inactive, Tau FP inhib inactive and Luc counter inactive.
Screening Cc1ccc(C)c(OCCn2cc(C(=O)c3ccco3)c3ccccc32)c1 returned Tau ThT inhib inactive, Tau fluor cs inactive and Tau FP inhib inactive.
For COc1ccccc1Cc1nc2ccccc2nc1SCC(=O)N(C)c1ccc(F)cc1 the results were Tau ThT inhib inactive, Tau fluor cs inactive and Tau FP inhib inactive.
COc1ccccc1CNC(=O)C(C)n1c(=O)cc(C(F)(F)F)c2c(C)nn(C)c21 (stereo unspecified) was read as Tau ThT inhib inactive, Tau fluor cs inactive and Tau FP inhib inactive.
Screening N#Cc1cccc(N=c2ssnc2Cl)c1 returned NPSR antag inactive, Tau ThT inhib 11µM, Tau fluor cs inactive, Tau FP inhib inconclusive and Luc counter inactive.
O=C(CSCc1cnn(-c2ccccc2)c1-n1cccc1)Nc1ccc(F)cc1F was read as Tau ThT inhib inactive, Tau fluor cs inactive and Tau FP inhib inactive.
Screening CCOc1cc(/C=C2\CCC/C(=C\c3cc(Cl)c(O)c(OCC)c3)C2=O)cc(Cl)c1O returned NPSR antag inconclusive, Tau ThT inhib 8.9µM, Tau fluor cs inconclusive, Tau FP inhib inconclusive and Luc counter inactive.
O=C(NNc1c2ccccc2nc2ccccc12)c1ccc(O)cc1 was read as NPSR antag inactive, Tau ThT inhib inconclusive, Tau fluor cs inconclusive, Tau FP inhib inactive and Luc counter inactive.
CCOC(=O)c1ccc(N2N=C(C)/C(=C/C=C/c3ccco3)C2=O)cc1 was read as NPSR antag inactive, Tau ThT inhib 3.2µM, Tau fluor cs inconclusive, Tau FP inhib inconclusive and Luc counter inactive.
For CCOC(=O)c1sc(NC(=O)c2sccc2C)cc1C the results were NPSR antag inactive, Tau ThT inhib inconclusive, Tau fluor cs inconclusive, Tau FP inhib inactive and Luc counter 11µM.
For CNc1sc(C(=O)c2ccccc2F)c(N)c1-c1nc2ccccc2s1 the results were NPSR antag 3.98µM, Tau ThT inhib 7.94µM, Tau fluor cs 11.2µM[quencher], Tau FP inhib inactive and Luc counter inactive.
For Cc1cc(C)nc(NC(=NCCc2c[nH]c3ccccc23)NC(=O)Nc2ccc(Cl)cc2)n1 the results were NPSR antag 13µM, Tau ThT inhib inactive, Tau fluor cs inconclusive, Tau FP inhib inactive and Luc counter inactive.
For CCCCC/C=C\C\C=C/C=C/C=C/[C@@H](SCC(N)C(=O)NCC(=O)O)[C@@H](O)CCCC(=O)O (stereo partly specified) the results were Tau ThT inhib inactive, Tau fluor cs inactive, Tau FP inhib inconclusive and Luc counter inactive.
`CC(=O)Nc1ccc(N(C(=O)CNC(=O)c2ccco2)C(C(=O)NCc2ccco2)c2ccccc2)cc1` (stereo unspecified) gave NPSR antag inactive, Tau fluor cs inactive and Tau FP inhib inactive.
COc1cccc(NC(=O)NCc2ccc3c(c2)CCN3C(=O)c2ccccc2)c1 was read as Tau ThT inhib inactive, Tau fluor cs inconclusive and Tau FP inhib inconclusive.
COc1cc(N=Nc2c(O)c3ccccc3[nH]c2=O)c(OC)cc1N=Nc1ccccc1 was read as NPSR antag inactive, Tau ThT inhib 7.1µM, Tau fluor cs inconclusive and Tau FP inhib inactive.

Bioassay records deposited in PubChem BioAssay by National Center for Advancing Translational Sciences (NCATS).
